D1 agonist: agonists of human D1 dopamine receptor | P21728 | activation, % at 2 µM | 360,000 compounds, 1% hits | AID 504660 | HEK293 T-REx D1 cells, calcium flux, agonist mode; also: 0% is about no effect
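Agonism was scored from calcium flux recorded over 180 s (1 read/s) after pintool compound addition, following a 10-cycle baseline. Cells were inducible force-coupled HEK293 TREx D1, plated overnight at 30 C and loaded with no-wash calcium dye.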
D1 PAM: human D1 dopamine receptor positive modulation | potentiation, % at 10 µM | P21728 | HEK293 TREx D1 cells, calcium flux, dopamine EC20 potentiation | 360,000 compounds, 0.036% hits | AID 504651; in the data active = potentiation above about 30%; also: 0% is about no effect
TRHR enhancer: allosterically enhances the human TRH receptor; P34981; TRHR cells, fluo-8 calcium fluorescence, EC20 TRH enhancement; enhancement, % at 2 µM; 360,000 compounds, 0.66% hits; AID 493056; in the data active = enhancement above about 30%; also: 0% is about no effect
Target sequence (P34981 whole entry, looked up): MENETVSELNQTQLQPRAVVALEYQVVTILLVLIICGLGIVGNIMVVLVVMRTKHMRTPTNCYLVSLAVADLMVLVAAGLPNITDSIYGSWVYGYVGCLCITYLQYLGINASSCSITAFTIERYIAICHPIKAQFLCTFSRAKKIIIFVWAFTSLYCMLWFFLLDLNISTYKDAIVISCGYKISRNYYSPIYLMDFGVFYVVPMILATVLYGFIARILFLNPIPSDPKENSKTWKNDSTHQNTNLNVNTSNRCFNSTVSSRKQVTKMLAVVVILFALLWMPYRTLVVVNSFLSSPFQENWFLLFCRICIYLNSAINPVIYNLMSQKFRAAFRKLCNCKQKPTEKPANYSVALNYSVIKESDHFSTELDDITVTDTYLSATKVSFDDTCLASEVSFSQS
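Enhancer read-out: after compound pinning and an initial kinetic agonist-mode read, an EC20 of TRH (10 nM final) was injected and fluo-8 calcium signal (Ex 480/Em 530) followed at 1 s/cycle for 100 cycles in TRHR-expressing cells.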
TRHR ag: activates the human TRH receptor. P34981. TRHR cells, calcium flux fluo-8, FDSS agonist mode. activation, % at 2 µM. 360,000 compounds, 0.18% hits; also: 0% is about no effect
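TRHR-expressing cells loaded with fluo-8 calcium dye; 23 nL library compound pin-transferred, kinetic FDSS fluorescence (Ex 480/Em 530) recorded about 180 s for agonist-induced calcium release, before a 10 nM TRH EC20 addition for potentiator mode.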
D1 antag: antagonists of human D1 dopamine receptor; P21728; HEK293 TREx D1 cells, calcium flux, dopamine EC80; hits give low values; activity change, negative = inhibition, % at 10 µM; 360,000 compounds, 3.2% hits; AID 504652; in the data active = activity change below about -30%; also: % is scaled to controls: 0 for no effect and ±100 for the full control effect
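Calcium flux readout: force-coupled, inducible Hek293 Trex D1 line, cells induced overnight at 30 C with tetracycline, dye-loaded 30–90 min at RT. Antagonism scored against EC80 dopamine challenge given 180 s after compound.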
* = called active by the depositor. In the library only some 4.7% were active in any assay of this set; here they are far more common. Rule as the data show it, unless noted: active = activation above about 30%; inactive = the rest.

CCCCn1c(N)c(N(CC)C(=O)c2c(CC)noc2C)c(=O)[nH]c1=O was read as D1 agonist 3, D1 PAM -7, TRHR enhancer -2, TRHR ag 0 and D1 antag -14.
Screening CCOc1ccccc1N(C)C(=O)Cn1cnc2sc(C)c(S(=O)(=O)N3CCC(C)CC3)c2c1=O returned D1 agonist 5, D1 PAM 4, TRHR enhancer -7, TRHR ag 0 and D1 antag -4.
`CCOC(=O)c1[nH]c(C)c(/C(O)=C2\C(=O)C(=O)N(CCN(C)C)C2c2ccco2)c1C` (stereo not given) gave D1 agonist 0, D1 PAM -3, TRHR enhancer -3, TRHR ag 0 and D1 antag 19.
Screening CC(C)C(NS(=O)(=O)c1cccc(C(F)(F)F)c1)C(=O)N1CCc2ccccc2C1 (stereo not given) returned D1 agonist 4, D1 PAM 0, TRHR enhancer -11, TRHR ag -1 and D1 antag -2.
Screening Cc1cc(C(=O)CSc2cccc[n+]2[O-])c(C)n1-c1ccc(OC(F)F)cc1 returned D1 agonist 8, D1 PAM -8, TRHR enhancer 12, TRHR ag -1 and D1 antag -40*.
O=C(CCNS(=O)(=O)c1ccc(Cl)cc1)N1CCOCC1 was read as D1 agonist 2, D1 PAM -6, TRHR enhancer 2, TRHR ag -1 and D1 antag -32*.
`CC(C)OC(=O)CSc1nc2ncc(Cl)cc2[nH]1` gave D1 agonist 2, D1 PAM -5, TRHR enhancer 0, TRHR ag -1 and D1 antag -30*.
O=C(NCCSC1CCCCC1)c1ccccc1 was read as D1 agonist 0, D1 PAM -16, TRHR enhancer -22, TRHR ag -1 and D1 antag -77*.
For Cn1nc(C(=O)NNC(=O)COc2ccccc2)c2ccccc2c1=O the results were D1 agonist 0, D1 PAM 1, TRHR enhancer -10, TRHR ag 1 and D1 antag -35*.
Screening CN(C)c1nc(Cl)nc(NCCOc2ccccc2)n1 returned D1 agonist 81*, D1 PAM -8, TRHR enhancer -1, TRHR ag -2 and D1 antag 15.
Cc1cccc(N2C(N)=C(C#N)C(C#N)(C#N)C2c2ccccc2)c1 (stereo not given) was read as D1 agonist -1, D1 PAM 4, TRHR enhancer 4, TRHR ag 0 and D1 antag 10.
`CCn1cc(CN2CCC(C(=O)Nc3cccc(-c4cccc(F)c4)c3)CC2)cn1` gave D1 agonist 18, D1 PAM -10, TRHR enhancer -2, TRHR ag 0 and D1 antag -38*.
Screening O=C1c2cccc3c([N+](=O)[O-])ccc(c23)C(=O)N1c1ccc(Cl)cn1 returned D1 agonist 3, D1 PAM -8, TRHR enhancer -21, TRHR ag 4 and D1 antag -49*.
CN(Cc1ccccc1)C(=S)NC(=O)c1cccs1 was read as D1 agonist 7, D1 PAM -2, TRHR enhancer 44*, TRHR ag 0 and D1 antag -22.
`Cc1cc(C)cc(NC(=O)C2CCCN2S(=O)(=O)c2cccc3nsnc23)c1` (stereo not given) gave D1 agonist 0, D1 PAM -1, TRHR enhancer 4, TRHR ag 1 and D1 antag -9.
Screening CCCCN(CC)CCCNC(=O)Nc1sc2nc3n(c(=O)c2c1C)CCC(C)CC3 (stereo not given) returned D1 agonist -1, D1 PAM -3, TRHR enhancer 8, TRHR ag 0 and D1 antag -9.
For Cc1ccc([C@@H]2[C@@H]3C(=O)N(C)C(=O)[C@@H]3[C@@H]3C(=O)Nc4ccccc4C(=O)N23)cc1 the results were D1 agonist 4, D1 PAM -9, TRHR enhancer -2, TRHR ag 1 and D1 antag -11.
Screening CC(=O)Nc1ccc(S(=O)(=O)N2CCN=C2SCc2ccc([N+](=O)[O-])cc2)cc1 returned D1 agonist 18, D1 PAM -9, TRHR enhancer 12, TRHR ag 1 and D1 antag -65*.
